Source: PubChem BioAssay (EPA / NIEHS)
The source made the active and inactive calls. The calls were made as follows: active = hit-call score of the fitted dose curve at least 0.9, where 1 is the maximum; inactive = score below 0.9.

Key:
[1] = target: CCAAT/enhancer-binding protein beta (Homo sapiens) (UniProt P17676); assay: ATG_C_EBP_CIS: Attagene CIS-FACTORIAL HepG2 Assay for human CCAAT/Enhancer Binding Protein (C/EBP) beta (AID 2282927); details: HepG2 Attagene cis-factorial transcription factor reporter; actives raise or lower the signal
Sequence of CCAAT/enhancer-binding protein beta (Homo sapiens) (P17676 whole entry, looked up): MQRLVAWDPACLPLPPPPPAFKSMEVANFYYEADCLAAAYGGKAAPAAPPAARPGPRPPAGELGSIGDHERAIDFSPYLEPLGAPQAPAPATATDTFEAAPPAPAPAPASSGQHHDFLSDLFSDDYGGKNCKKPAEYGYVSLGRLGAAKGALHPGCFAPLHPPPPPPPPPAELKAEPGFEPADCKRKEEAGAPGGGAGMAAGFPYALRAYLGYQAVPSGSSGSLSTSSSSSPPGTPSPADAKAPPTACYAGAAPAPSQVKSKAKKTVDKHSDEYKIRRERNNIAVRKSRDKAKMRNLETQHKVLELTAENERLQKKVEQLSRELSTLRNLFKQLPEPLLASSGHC
Procedure, shortened: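 RT-PCR/capillary electrophoresis fluorescence of reporter mRNA, 24 h post-dose, in HepG2 cells carrying transfected cis-promoter reporter units. Bidirectional curve fitting against DMSO baseline captures gain or loss of signal.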

[2] = ATG_CMV_CIS: Attagene CIS-FACTORIAL HepG2 Assay for human CMV (Internal Marker) (AID 2282928); details: HepG2 CMV promoter reporter, transcription factor profiling; actives raise or lower the signal;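 also: endpoint acts as a background internal control marker rather than a target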
Procedure, shortened: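 24 h chemical treatment, HepG2 with transient multi-reporter transfection; RNA → oligo(dT) RT → PCR → 6-FAM extension → HpaI digest → CE fluorescence. Bidirectional fit, DMSO negative control.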

[3] = ATG_DR4_LXR_CIS: Attagene CIS-FACTORIAL HepG2 Assay for human Liver X Receptor (LXR), DR4 submotif (AID 2282929); details: HepG2 Attagene DR4 cis-reporter, mRNA transcription; actives raise or lower the signal
Procedure, shortened: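 Transiently transfected HepG2 liver cells; cis-regulated reporters; 24 h dosing. RT-PCR plus CE read-out of reporter mRNA. DMSO baseline, bidirectional curve fitting.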

[4] = target: Aryl hydrocarbon receptor (Homo sapiens) (UniProt P35869); assay: ATG_Ahr_CIS: Attagene CIS-FACTORIAL HepG2 Assay for human Aryl Hydrocarbon Receptor (Ahr) (AID 2282930); details: HepG2 AhR cis-factorial reporter transcription; actives raise or lower the signal
Sequence of Aryl hydrocarbon receptor (Homo sapiens) (P35869 whole entry, looked up): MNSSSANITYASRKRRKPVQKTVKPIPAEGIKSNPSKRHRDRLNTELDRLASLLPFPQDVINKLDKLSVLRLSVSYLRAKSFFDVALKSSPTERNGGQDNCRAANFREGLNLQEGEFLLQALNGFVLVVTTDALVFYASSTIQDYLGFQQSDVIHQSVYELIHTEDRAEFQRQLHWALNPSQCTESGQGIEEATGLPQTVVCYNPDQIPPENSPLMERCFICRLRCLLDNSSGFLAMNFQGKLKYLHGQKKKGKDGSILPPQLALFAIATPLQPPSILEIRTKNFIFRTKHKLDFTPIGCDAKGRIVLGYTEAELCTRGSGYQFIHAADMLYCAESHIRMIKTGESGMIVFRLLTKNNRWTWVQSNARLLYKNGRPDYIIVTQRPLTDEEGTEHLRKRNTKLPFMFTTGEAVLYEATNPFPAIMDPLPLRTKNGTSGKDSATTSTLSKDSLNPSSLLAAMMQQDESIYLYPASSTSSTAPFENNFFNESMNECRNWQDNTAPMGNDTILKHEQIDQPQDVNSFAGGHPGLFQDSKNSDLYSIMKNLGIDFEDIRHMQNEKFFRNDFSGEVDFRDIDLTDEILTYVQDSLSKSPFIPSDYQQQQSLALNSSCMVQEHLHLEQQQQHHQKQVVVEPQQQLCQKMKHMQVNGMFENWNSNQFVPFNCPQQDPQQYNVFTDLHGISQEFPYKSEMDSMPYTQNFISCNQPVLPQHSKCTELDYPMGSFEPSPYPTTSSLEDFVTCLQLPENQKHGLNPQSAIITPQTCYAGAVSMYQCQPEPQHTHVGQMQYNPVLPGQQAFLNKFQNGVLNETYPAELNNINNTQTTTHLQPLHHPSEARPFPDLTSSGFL
Procedure, shortened: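 HepG2 cells transiently transfected with cis-element-driven multiplexed reporter transcription units; endogenous transcription factor activity measured as reporter mRNA 24 h after dosing. RT-PCR, 6-FAM labelling, HpaI digestion, capillary electrophoresis; bidirectional fitting versus DMSO baseline.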

[5] = ATG_AP_1_CIS: Attagene CIS-FACTORIAL HepG2 Assay for human Activator Protein 1 (AP-1) (AID 2282931); details: HepG2 Attagene cis-factorial AP-1 reporter mRNA; actives raise or lower the signal
Procedure, shortened: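 We transfected HepG2 cells transiently with a set of cis-regulated reporter transcription units, dosed them for 24 h, and quantified reporter mRNA via RT-PCR and capillary electrophoresis, scoring gain or loss of signal relative to DMSO.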

[6] = ATG_AP_2_CIS: Attagene CIS-FACTORIAL HepG2 Assay for human Activator Protein 2 (AP-2) (AID 2282932); details: HepG2 AP-2 cis-reporter, Attagene transcription factor profiling; actives raise or lower the signal
Procedure, shortened: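 Cells (HepG2) transfected with promoter-driven reporter constructs, treated 24 h. Total RNA reverse-transcribed, reporter cDNA PCR-amplified, FAM-labelled by primer extension, digested, resolved by capillary electrophoresis. Activity fitted both directions versus DMSO.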

[7] = ATG_BRE_CIS: Attagene CIS-FACTORIAL HepG2 Assay for human Bone Morphogenetic Protein (BMP) Response Element (BRE) (AID 2282933); details: HepG2 BMP response element reporter, Attagene transcription factor profiling; actives raise or lower the signal
Procedure, shortened: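 Transient MRTU transfection of human HepG2 liver cells; 24 h compound treatment; total RNA isolated, reverse-transcribed, PCR-amplified, 6-FAM labelled, HpaI-cut, capillary electrophoresis. DMSO = negative control/baseline, bidirectional fit.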

[8] = target: Retinoic acid receptor alpha (Homo sapiens) (UniProt P10276); assay: ATG_DR5_RAR_CIS: Attagene CIS-FACTORIAL HepG2 Assay for human Retinoic Acid Receptor Alpha (RARE), DR5 submotif (AID 2282934); details: HepG2 Attagene cis-factorial RARE DR5 reporter, mRNA; actives raise or lower the signal
Sequence of Retinoic acid receptor alpha (Homo sapiens) (P10276 whole entry, looked up): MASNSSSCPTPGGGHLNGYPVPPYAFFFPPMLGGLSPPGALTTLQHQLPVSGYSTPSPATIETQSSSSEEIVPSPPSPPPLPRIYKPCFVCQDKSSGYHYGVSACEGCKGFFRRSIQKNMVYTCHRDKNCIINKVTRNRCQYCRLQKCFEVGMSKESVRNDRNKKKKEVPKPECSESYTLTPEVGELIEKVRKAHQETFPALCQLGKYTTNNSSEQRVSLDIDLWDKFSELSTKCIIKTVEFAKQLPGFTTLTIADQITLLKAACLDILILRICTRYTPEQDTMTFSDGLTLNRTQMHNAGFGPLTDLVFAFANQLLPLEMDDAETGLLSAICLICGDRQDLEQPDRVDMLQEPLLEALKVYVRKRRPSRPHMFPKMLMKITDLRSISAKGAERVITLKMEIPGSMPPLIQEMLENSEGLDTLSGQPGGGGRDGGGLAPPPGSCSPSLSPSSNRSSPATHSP
Procedure, shortened: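 HepG2 cells transiently transfected with multiplexed reporter units under cis (DR5 RARE) promoters, so endogenous transcription factor activity is measured. After 24 h compound exposure, reporter mRNA is quantified by RT-PCR with fluorescent labelling and capillary electrophoresis; bidirectional fitting versus DMSO.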

[9] = target: Transcription factor E2F1 (Homo sapiens) (UniProt Q01094); assay: ATG_E2F_CIS: Attagene CIS-FACTORIAL HepG2 Assay for human E2F Transcription Factor 1 (AID 2282935); details: HepG2 Attagene cis-reporter, E2F reporter RNA transcripts; actives raise or lower the signal
Sequence of Transcription factor E2F1 (Homo sapiens) (Q01094 whole entry, looked up): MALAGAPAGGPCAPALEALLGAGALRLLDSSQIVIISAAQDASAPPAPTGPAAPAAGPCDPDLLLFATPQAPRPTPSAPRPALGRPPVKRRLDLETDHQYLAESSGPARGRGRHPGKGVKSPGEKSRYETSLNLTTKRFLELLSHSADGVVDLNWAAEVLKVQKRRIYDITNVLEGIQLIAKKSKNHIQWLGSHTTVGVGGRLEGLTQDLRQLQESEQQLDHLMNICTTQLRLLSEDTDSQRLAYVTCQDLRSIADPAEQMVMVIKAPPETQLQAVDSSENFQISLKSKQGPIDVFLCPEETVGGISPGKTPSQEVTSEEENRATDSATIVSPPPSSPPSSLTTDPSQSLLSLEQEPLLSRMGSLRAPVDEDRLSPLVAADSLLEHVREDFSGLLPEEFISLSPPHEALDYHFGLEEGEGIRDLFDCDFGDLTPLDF
Procedure, shortened: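 First, HepG2 cells were transfected with reporter transcription units. Next, they were dosed for 24 h. Then RNA was isolated, converted to cDNA, PCR-amplified, FAM-labeled, HpaI-digested and analyzed by capillary electrophoresis.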

[10] = ATG_E_Box_CIS: Attagene CIS-FACTORIAL HepG2 Assay for human Enhancer Box (E-box) (AID 2282936); details: HepG2 E-box cis-reporter transcription, actives raise or lower the signal
Procedure, shortened: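 Endogenous transcription factor activity was sensed in human HepG2 liver cells through transfected cis-promoter reporter units. After 24 h of dosing, total RNA was reverse-transcribed and reporter cDNA resolved by capillary electrophoresis.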

[11] = ATG_M_61_CIS: Attagene CIS-FACTORIAL HepG2 Assay for M61 Transcription Factor (Internal Marker) (AID 2282937); details: HepG2 Attagene CIS-FACTORIAL M61 internal marker reporter; actives raise or lower the signal
Procedure, shortened: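 Multiplexed reporter mRNA assay, HepG2 human hepatoma cells, 24 h treatment. Signal: FAM-labelled, HpaI-digested RT-PCR fragments by CE. Fit: bidirectional, baseline DMSO.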

[12] = ATG_EGR_CIS: Attagene CIS-FACTORIAL HepG2 Assay for human Early Growth Response 1 (EGR1) (AID 2282938); details: HepG2 Attagene CIS-FACTORIAL EGR reporter mRNA; actives raise or lower the signal
Procedure, shortened: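 Multiplexed cis-reporter system in human hepatoma HepG2 cells, transiently transfected. Cells are dosed for 24 h; reporter transcripts are amplified, fluorescently tagged and sized by capillary electrophoresis, with DMSO as negative control.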

[13] = ATG_M_19_CIS: Attagene CIS-FACTORIAL HepG2 Assay for M19 Transcription Factor (Internal Marker) (AID 2282939); details: HepG2 Attagene CIS-FACTORIAL M19 internal marker reporter; actives raise or lower the signal
Procedure, shortened: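 Transfect HepG2 with MRTU reporter library → dose chemical, 24 h → isolate total RNA, reverse-transcribe with oligo(dT) → PCR, 6-FAM label, HpaI cut (2 h, 37 C) → capillary electrophoresis. Bidirectional fit vs DMSO.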

[14] = ATG_ERE_CIS: Attagene CIS-FACTORIAL HepG2 Assay for Estrogen Response Element (ERE) (AID 2282940); details: HepG2 ERE cis-reporter, Attagene RNA transcript; actives raise or lower the signal
Procedure, shortened: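 Transient MRTU transfection of human HepG2; cis-element promoters; 24 h dosing; total RNA → RT (oligo dT) → PCR → 6-FAM primer extension → HpaI digest → CE fluorescence. Bidirectional fit, DMSO baseline.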

[15] = ATG_Ets_CIS: Attagene CIS-FACTORIAL HepG2 Assay for human Erythroblast Transformation Specific (ETS) (AID 2282941); details: HepG2 ETS cis-reporter transcription, actives raise or lower the signal
Procedure, shortened: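 Cis-regulated reporter mRNA induction in HepG2 (transient transfection), 24 h exposure, RT-PCR plus capillary electrophoresis detection; DMSO serves as negative control and baseline.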

[16] = target: Hepatocyte nuclear factor 3-beta (Homo sapiens) (UniProt Q9Y261); assay: ATG_FoxA2_CIS: Attagene CIS-FACTORIAL HepG2 Assay for human Forkhead box A2 (FOXA2) (AID 2282942); details: HepG2 cis-reporter transcription factor activity, 24 h; actives raise or lower the signal
Sequence of Hepatocyte nuclear factor 3-beta (Homo sapiens) (Q9Y261 whole entry, looked up): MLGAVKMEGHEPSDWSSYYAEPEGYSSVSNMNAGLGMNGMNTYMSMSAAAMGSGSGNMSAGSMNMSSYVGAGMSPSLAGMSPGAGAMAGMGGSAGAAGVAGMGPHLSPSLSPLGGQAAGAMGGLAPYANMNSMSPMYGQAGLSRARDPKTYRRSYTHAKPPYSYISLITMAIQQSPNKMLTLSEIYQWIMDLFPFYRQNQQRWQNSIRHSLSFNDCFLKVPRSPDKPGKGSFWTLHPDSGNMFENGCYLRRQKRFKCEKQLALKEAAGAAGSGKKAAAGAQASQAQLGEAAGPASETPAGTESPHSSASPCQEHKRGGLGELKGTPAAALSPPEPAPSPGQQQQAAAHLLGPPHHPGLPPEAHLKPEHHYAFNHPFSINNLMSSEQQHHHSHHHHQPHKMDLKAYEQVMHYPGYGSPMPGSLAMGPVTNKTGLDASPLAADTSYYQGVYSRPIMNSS
Procedure, shortened: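 Multiplexed cis-element reporter assay in transiently transfected HepG2. Twenty-four hours post-dosing, RNA was reverse-transcribed, amplified, FAM-labelled, HpaI-digested and separated by CE. Activity gain or loss relative to DMSO.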

[17] = ATG_FoxO_CIS: Attagene CIS-FACTORIAL HepG2 Assay for human Forkhead box O (FoxO) (AID 2282943); details: HepG2 Attagene cis-reporter, FoxO element, mRNA; actives raise or lower the signal
Procedure, shortened: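 HepG2 cells transiently transfected with cis-promoter-driven multiple reporter transcription units; 24 h after chemical dosing, reporter mRNA quantified by RT-PCR, fluorescent primer extension, HpaI digestion and capillary electrophoresis. Bidirectional fitting versus DMSO baseline.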

[18] = ATG_GATA_CIS: Attagene CIS-FACTORIAL HepG2 Assay for human GATA Binding Protein (AID 2282944); details: HepG2 GATA cis-element reporter, Attagene multiplex mRNA; actives raise or lower the signal
Procedure, shortened: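 Transient MRTU transfection, HepG2, 24 h compound exposure. Total RNA → oligo(dT) RT → PCR → 6-FAM primer extension → HpaI cut → CE. Bidirectional fit vs DMSO.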

[19] = ATG_GLI_CIS: Attagene CIS-FACTORIAL HepG2 Assay for human Zinc Finger Protein GLI1 (AID 2282945); details: HepG2, Attagene cis-factorial reporter mRNA, GLI element; actives raise or lower the signal
Procedure, shortened: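 HepG2 cells transiently transfected with cis-promoter multiplexed reporter units report endogenous transcription factor activity. After 24 h chemical exposure, reporter mRNA was quantified by RT-PCR, 6-FAM labelling, HpaI digestion and capillary electrophoresis, with bidirectional fitting against DMSO.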

Measured: AC50

COC(=O)C1=C(C)NC(C)=C(C(=O)OCC(C)C)C1c1ccccc1[N+](=O)[O-] (centres undefined)
active: [10] 18.6 µM
inactive: all other assays above

CC(C)=CCC/C(C)=C\C#N
not listed: [18]
inactive: all other assays above

[Cl][Bi]([Cl])([c]1ccccc1)([c]1ccccc1)[c]1ccccc1
active: [3] 3.07 µM | [5] 5.85 µM | [7] 6.21 µM | [10] 3.68 µM | [12] 6.3 µM | [17] 4.47 µM
not listed: [6]
inactive: all other assays above

Cc1cc(C)c(C)cc1C
not listed: [1]
inactive: all other assays above

O=C(c1ccc(O)cc1)c1ccc(O)cc1O
active: [2] 68.7 µM | [7] 100 µM | [14] 0.84 µM
not listed: [9]
inactive: all other assays above

O=C1CCC(=O)N1Cl
inactive: all assays above

COc1cc(C)ccc1C(C)C
not listed: [2] | [9] | [18]
inactive: all other assays above

Cc1ccc2c(c1)C(=O)c1ccccc1C2=O
active: [2] 21.5 µM | [4] 9.39 µM | [14] 12.2 µM
not listed: [11]
inactive: all other assays above
